The source of these data is PubChem BioAssay (NCATS).

Common to all, as to assay: qHTS profiling for inhibitors of Plasmodium falciparum proliferation (AID 504749); note: nearly all actives have a fitted effect of over 60% in size
Settings in all cases: P. falciparum in erythrocytes, SYBR Green DNA, 72 h; series mostly up to 28.7 µM

Test [1] has as its system CP266. Put shortly: (§1)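 P. falciparum-infected erythrocytes (0.3% parasitemia, 2.5% hematocrit) incubated with compound 72 h at 37 C, 5% CO2. Parasite DNA detected by SYBR Green after lysis, overnight at room temperature; normalised to 0.29 uM artemisinin and DMSO.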
For test [2], the system named is CP268. In a few lines:
as §1

The subject of test [3] is CP269. Put shortly: as §1
For test [4], the system named is CP286. In a few lines: as §1
For test [5], the system named is CP291. Put shortly: as §1
Test [6] deals with CP297. In a few lines: as §1
For test [7], the system named is CP315. Put shortly: as §1
In test [8] the test system is CP325. In a few lines:
as §1

Test [9] concerns CP329. In a few lines: as §1
Test [10] deals with CP305. In a few lines:
as §1

Values joined by “and” are separate entries in the source; they are usually repeats but may differ in a detail not shown here. Equal entries are not always repeated. Results filed as inconclusive are left out. Active and inactive are the calls of the source. Calls come from the whole dose curve; as a rule, active = well fitted inhibition curve with a large enough effect; inconclusive = small, poorly fitted or top-dose-only effect; inactive = flat fitted curve, though single readings scatter.
Potency is the fitted concentration of half-maximal effect.

In the case of `CC[C@]1(O)CC[C@H]2[C@@H]3CCC4=CCCC[C@@H]4[C@H]3CC[C@@]21C`, the Potency entry in test [1], in test [2], in [3], in [4], in [5] and in [6] was “inactive” in each case. For the same compound, the Potency result in test [7], in [8] and in test [9] was “inactive” in each case.
On to `Cc1c(Cl)c(=O)oc2cc(OP(=O)(OCCCl)OCCCl)ccc12`, for which the Potency in [2] was 12 µM (active); in [3], 12 µM (active); in test [4], 11.2 µM (active); in [5] it was 7.57 µM (active); in [6], 12 µM (active); in test [10] it was 6.75 µM (active). Also, the Potency is 13.5 µM (active) in test [8] and 12 µM (active) in test [9].
In the case of `CN1CCc2cc(Cl)c(O)cc2[C@H]2c3ccccc3CC[C@@H]21`, in test [4], the Potency was 11.2 µM (active). Moreover, the Potency result in test [7] and in [8] was “inactive” throughout.
Consider `OC(O)C(Cl)(Cl)Cl`, for which the Potency entry in [2], in test [3], in test [4], in test [5], in test [10] and in test [7] was “inactive” in each case. In addition, the Potency result in test [8] and in test [9] was “inactive” in each case.
`c1ccc2nc(N3CCNCC3)ccc2c1`: the Potency result in test [1], in test [2], in test [3], in test [4], in [5] and in test [6] was “inactive” each time. Besides, the Potency result in [10], in test [7], in test [8] and in [9] was “inactive” each time.
As for `O=C(CCCN1CCC(n2c(=O)[nH]c3ccccc32)CC1)c1ccc(F)cc1`, the Potency is 3.61 µM (active) in [2]; 1.81 µM (active) in [3]; 2 µM (active) in test [4]; 6.42 µM (active) in [5]; 5.1 µM (active) in test [10]; 5.1 µM (active) in test [8].
In the case of `CCCCCCCCC(=O)NCc1ccc(O)c(OC)c1`, the Potency entry in [2], in [3], in test [4], in [5], in test [6] and in test [10] was “inactive” in each case. For the same compound, the Potency entry in test [7], in test [8] and in test [9] was “inactive” throughout.
On to `C[N+]1(CCC(C(N)=O)(c2ccccc2)c2ccccc2)CCCCC1`, for which the Potency entry in test [1], in test [2], in test [3], in [4], in test [5] and in test [6] was “inactive” each time. Further, the Potency entry in test [10], in test [7] and in test [9] was “inactive” in each case.
`CC(C)(O)C(Cl)(Cl)Cl`: the Potency was 6.01 µM (active) in test [2]; 4.26 µM (active) in test [3]; 5.62 µM (active) in [4]; 15.1 µM (active) in [5]; 6.01 µM (active) in test [10]; 12 µM (active) in test [8].
Regarding `c1cc2c(c(N3CCNCC3)c1)OCCO2`, the Potency entry in test [2], in [3], in test [4], in test [5], in [10] and in test [7] was “inactive” throughout. In addition, the Potency entry in test [8] and in test [9] was “inactive” in each case.
For `CN1C[C@@H](NS(=O)(=O)N(C)C)C[C@@H]2c3cccc4c3c(cn4C)C[C@H]21`, the Potency entry in test [2], in test [5], in test [10], in test [7] and in test [8] was “inactive” each time.
As to `COc1ccc(C(=O)N2CCCC2=O)cc1`, the Potency result in test [1], in test [2], in [3], in test [4], in [10] and in test [7] was “inactive” in each case. The Potency result in test [8] and in test [9] was “inactive” each time.
As to `CC[n+]1c(-c2ccccc2)c2cc(N)ccc2c2ccc(N)cc21`, the Potency in test [1] was 301 nM (active) and 601 nM (active); in test [2], 107 nM (active) and 379 nM (active); in [3] it was 120 nM (active) and 478 nM (active); in [4] it was 70.8 nM (active) and 158 nM (active); in test [5], 151 nM (active) and 601 nM (active); in test [6], 169 nM (active) and 478 nM (active). Besides, the Potency in test [10] is 84.9 nM (active) and 379 nM (active); in [7], 478 nM (active) and 1.69 µM (active); in test [8] it was 95.3 nM (active) and 379 nM (active); in test [9], 107 nM (active) and 426 nM (active).
Regarding `Oc1c(Br)cc(Br)cc1Br`, the Potency result in [1], in [2], in test [3], in [4], in test [5] and in [10] was “inactive” throughout. The Potency entry in [7], in test [8] and in test [9] was “inactive” throughout.
For `CC(Cc1ccccc1)NCc1ccccc1Cl` (stereo unspecified), the Potency entry in test [1], in test [4], in [6], in test [10], in test [7] and in [9] was “inactive” each time.
On to `C[C@]12C=CC(=O)C=C1CC[C@@H]1[C@@H]2CC[C@@]2(C)[C@H]1CC[C@]2(C)O`, for which, in test [4], the Potency entry was “inactive”. Besides, the Potency in [6] is 19 µM (active).
